# High-throughput results: PubChem BioAssay, National Center for Advancing Translational Sciences (NCATS)
# ERK EGF block – inhibitors of EGF-stimulated ERK signaling pathway. hit rate 0.41% among 130,000. Potency, µM (top dose mostly 11.5 µM), without a hit: at the top dose activity change, negative = inhibition, usual class: inhibitors. HEK293-V1b, EGF-stimulated phospho-ERK AlphaScreen; active means well fitted inhibition curve with a large enough effect;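 further: plate controls were stimulated vehicle wells for no effect and unstimulated vehicle basal for full effect; nearly all actives have a fitted effect of over 55% in size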
#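 HEK293 cells stably expressing V1b receptor, serum-reduced (1% FBS) overnight, got compound for 30 min at 37C, then 25 nM EGF for 5 min. Lysate phospho-ERK read by AlphaScreen SureFire; AC50 from Hill fits.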
# Starred values were filed as active, the others as inactive; ! = repeats disagree; [ ] = remark or other dose. Only a selection was taken, and hits are over-represented in it overall. Potency means the concentration at half of the fitted maximal effect.
SMILES,ERK EGF block
CC1(C)CC[C@]2(C(=O)O)CC[C@]3(C)C(=CCC4[C@@]5(C)CC[C@H](O)C(C)(C)[C@@H]5CC[C@]43C)C2C1 (some centres undefined),-7%
Clc1ccccc1CN1CCN(/N=C/c2ccncc2)CC1,-4%
CCCCc1ccc(N/C(N)=N/c2nc(C)cc(C)n2)cc1,18µM*
CCc1ccc(N2CC(C(=O)OC)CC2=O)cc1 (centres undefined),-12%
Cn1cccc1/C=N/NC(=O)C(O)c1ccccc1 (centres undefined),6%[57.5 µM]
Cc1nnc(SCC(=O)N/N=C/c2ccc(-c3ccc(C)c(Cl)c3)o2)s1,2%
COc1cc(NS(=O)(=O)c2ccc(NC(=S)NC(=O)/C=C/c3ccc(F)cc3)cc2)ncn1,-3%[57.5 µM]
COc1cc(NC(=O)CCn2c(=O)[nH]c3ccsc3c2=O)cc(OC)c1,4%
Cc1cc(O)c(C(C)C)cc1N=Cc1cc([N+](=O)[O-])ccc1O,2%[57.5 µM]
CCc1ccc(C2NC(=S)NC3=C2C(=O)CCC3)cc1 (centres undefined),0%
CCOC(=O)N1CCC(=NNC(=O)Cn2ccc(C(F)(F)F)n2)CC1,-2%
Cc1nn(-c2nnc(NCc3ccccc3)nn2)c(C)c1Br,22µM*
CCCCOc1ccc(/C=N/NC(=O)C2CCCNC2=O)cc1 (centres undefined),18%[57.5 µM]
Cc1ccc(C(=O)NNC(=O)C2CCN(S(=O)(=O)c3ccc(Cl)cc3)CC2)cc1,-9%
O=C(Nc1ccc(Nc2ccccc2)cc1)Nc1ccccc1Cl,28µM*
Cc1ccc(N(Cc2cc(=O)[nH]c3ccccc23)C(=O)C(C)C)cc1,4%[57.5 µM]
CCOc1ccc(C2C(C(=O)/C=C/c3ccco3)=C(O)C(=O)N2CCN2CCOCC2)cc1OC (centres undefined),6%
Cc1ccc(O)c(C(=O)c2cc(C#N)c(=O)n(C(C)c3ccccc3)c2)c1 (centres undefined),0%
COc1cc(NC(=O)c2ccnnc2)cc(C(=O)Nc2cccc(C(F)(F)F)c2)c1,1%[57.5 µM]
O=C(CC1(c2ccc(Cl)cc2)C2CC3CC(C2)CC1C3)NCCO (centres undefined),7%
COc1ccc(C(=O)NCc2nnc(SCC(=O)N3CCCCC3)o2)cc1,4%
CCn1cnc2c(oc3ccccc32)c1=O,-3%
Cc1onc(-c2ccccc2)c1C(=O)NNC(=S)NC(=O)/C=C/c1ccccc1,8%
O=C1ON=C(c2ccccc2)/C1=C/c1ccco1,3%
O=C(Cc1cccs1)Nc1cc(SCCO)cc([N+](=O)[O-])c1,-13%
SMILES,ERK EGF block
Cc1ccc(NC(=O)C2C3C=CC4(CN(Cc5cccnc5)C(=O)C24)O3)cc1F (centres undefined),3%
O=C(COc1ccc(Cl)cc1Cl)N1CCN(c2ccccn2)CC1,-8%
CC/S(C)=N/S(=O)(=O)c1ccc(C)cc1 (centres undefined),1%
CC(=O)C1=C(O)C(=O)N(Cc2cccnc2)C1c1ccc(Cl)cc1Cl (centres undefined),2%
O=C(CN1C(=O)/C(=C\c2ccc(F)cc2)Oc2ccccc21)N1CCN(c2ccccn2)CC1,4%
Cc1ccc(-c2csc3ncnc(Nc4ccc(C(=O)O)cc4)c23)cc1,10%[57.5 µM]
COc1cc(C)c(NC(=S)Nc2cccc(Cl)c2)cc1OC,-4%
O=C(c1ccc(Cl)cc1)C1CCCN(Cc2cnn(-c3ccccc3)c2)C1 (centres undefined),28µM*
O=c1cc(CNc2cc(C(F)(F)F)cc(C(F)(F)F)c2)nc2sccn12,-7%
Clc1ccc(-c2ncc3ccccn23)cc1,32µM*
CCN(CC)c1ccc(N=Nc2nn(C)c(C)c2[N+](=O)[O-])cc1,16µM*
CCCCc1ccc(S(=O)(=O)NNC(=S)NCc2ccco2)cc1,0%
S=c1[nH]nc(-c2ccccc2)n1/N=C/C=C/c1ccco1,10%
FC(F)(F)c1ccc(Cl)c(N/N=C/c2ccc(N3CCOCC3)s2)c1,-5%
Cc1ccc2nc3nc(NCC4CCCO4)c(C(=O)NC4CCCCC4)cc3c(=O)n2c1 (centres undefined),4%
NNC(=O)c1ccc(COc2cccc3cccnc23)cc1,-2%
O=C(NCCCOc1cccc(CN2CCCCC2)c1)c1ccc(Cl)c(Cl)c1,4%
Cc1cc(=O)[nH]c(NCc2ccccc2)n1,-16%[57.5 µM]
COc1cc(/C=N/NS(=O)(=O)c2ccc3ccccc3c2)ccc1OCCN1CCOCC1,-6%
CC(=O)Nc1ccc(Nc2ccc3c4c(cc(=O)n3C)-c3ccccc3C(=O)c24)cc1,8%
COc1ccc2sc(/C=C/c3ccccc3O)[n+](C)c2c1,-8%
COc1cc(O)oc1C=Nc1ccc(C(=O)O)cc1,-5%
COC(=O)Cc1ccc(NC(=S)NCCO)cc1,-6%[57.5 µM]
COc1ccc(C(=O)/C=C/Sc2nc3ccccc3o2)cc1,28µM*
Cc1ccc2c(c1)c(C)c(C)n2CC(O)CN1CCOCC1 (centres undefined),-2%
SMILES,ERK EGF block
CC/C=C\C/C=C\C/C=C\C/C=C\C/C=C\CCC(=O)O[C@H](COCCCCCCCCCCCCCCCC)COP(=O)([O-])OCC[N+](C)(C)C,1%
CCCNC(=O)c1ccc(CN2CCc3ccccc3C2)cc1,10%
COc1ccc(/C=C(\C#N)c2cc(OC)c(OC)cc2[N+](=O)[O-])cc1,-4%[57.5 µM]
Nc1ccc(N)c(C(=O)O)c1,-11%[57.5 µM]
O=C(/C=C/c1cccc([N+](=O)[O-])c1)Nc1cc(C(=O)O)cc(C(=O)O)c1,3%
COc1ccc2ncc(S(=O)(=O)c3ccccc3)c(N3CCC4(CC3)OCCO4)c2c1,1%
Cc1ccc(Nc2ncnc3ccccc23)cc1,25µM*
CC(c1ccccc1)N1C(=O)/C(=C/c2ccncc2)SC1=S (centres undefined),22µM*
COc1ccc(CCN=Cc2c(C)[nH]n(-c3ccc([N+](=O)[O-])cc3)c2=O)cc1OC,-7%
Cc1ccc(OCC(=O)NNC(=O)CSc2ncnc3sc(C)c(C)c23)cc1,-1%
O=C1/C(=C/c2ccccn2)SC(=S)N1c1cccc(O)c1,4%[57.5 µM]
O=C(NC1CCCCC1)c1ccc(Cl)c(NC(=O)c2ccccc2F)c1,-14%
COc1ccc(N2CCN(C(=S)Nc3ccc(C)cc3C)CC2)cc1,-1%
O=C(Nc1ccccc1C(F)(F)F)c1cc2ncc(CCCl)cn2n1,0%
Oc1[nH]c2ccccc2c1N=Nc1ccc(F)cc1,-1%
Cc1ccc(S(=O)(=O)N2c3ccccc3-c3c(ssc3=S)C2(C)C)cc1,13µM*
COC(CNC(=O)c1ccc2c3c(onc13)-c1ccccc1C2=O)OC,35µM*
Fc1ccc(CSc2ncnc3c2oc2ccccc23)cc1,7%
CC(C)(C)c1cc(Br)c(O)c(N=Nc2ccc(S(=O)(=O)N3CCOCC3)cc2)c1,25µM*
Nc1nnc(SCc2nc3scc(-c4ccccc4)c3c(=O)[nH]2)s1,-9%[57.5 µM]
O=C1C2C3c4ccccc4C(c4ccccc43)[C@@H]2C(=O)N1c1cccnc1 (some centres undefined),7%
Cc1nc(NCc2ccccc2)c2nc(-c3ccccc3)n(CC3CCN(C)CC3)c2n1,8%
CCN(CC)CCCNC1=C(Cl)C(=O)c2ccccc2C1=O,-9%[57.5 µM]
O=C(Nc1nc2c(s1)CCCC2)c1ccc(S(=O)(=O)N2CCCc3ccccc32)cc1,1%
COc1ccc(N2C(=O)C3C(C2=O)C3(c2ccccc2)c2ccccc2)cc1 (centres undefined),-4%[57.5 µM]
CCN1C(=O)S/C(=C/c2cn(C)c3ccccc23)C1=O,12%
O=C(c1ccccc1)c1ccc2nc(-c3ccco3)c(-c3ccco3)nc2c1,0%
CO[C@H]1C=CO[C@@]2(C)Oc3c(C)c(O)c4c(O)c(c(C=NN5CCN(C6CCCC6)CC5)c(O)c4c3C2=O)NC(=O)C(C)=CC=C[C@H](C)[C@H](O)[C@@H](C)[C@@H](O)[C@@H](C)[C@H](OC(C)=O)[C@@H]1C,8.9µM*
CNC1(C)C2CCC(C2)C1(C)C (centres undefined),13%
